ALR inh = blocks human ALR sulfhydryl oxidase activity; P55789; purified ALR, DTT oxidation, H2O2 HRP-luminol luminescence; inhibition, % (test concentration not listed); hit rate 3.8% among 290,000;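 active means mean replicate inhibition above about 79%, with every replicate also reaching it, limit read from the data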
Target sequence (P55789 whole entry, looked up): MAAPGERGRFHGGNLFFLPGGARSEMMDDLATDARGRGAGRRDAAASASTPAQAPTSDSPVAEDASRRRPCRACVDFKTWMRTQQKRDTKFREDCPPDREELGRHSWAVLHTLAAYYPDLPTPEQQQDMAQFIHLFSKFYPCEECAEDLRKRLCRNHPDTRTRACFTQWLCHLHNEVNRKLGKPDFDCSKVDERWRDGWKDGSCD
PfGluPho inh = PfG6PD (Plasmodium falciparum) enzyme inhibition | PfGluPho enzyme, NADPH resazurin-diaphorase fluorescence | inhibition, % at 20 µM | hit rate 0.78% among 350,000 | AID 504690;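 active means inhibition reaching at least a set limit at 20 µM in the primary screen, cut at about 59% in these data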;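 further: 0% = DMSO wells with substrate and 100% = DMSO wells lacking glucose-6-phosphate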
M18AAP inhibitor = blocks P. falciparum M18 aspartyl aminopeptidase; hit rate 1.2% among 290,000; inhibition, % at 7.35 µM; recombinant PfM18AAP, H-Glu-NHMec fluorogenic cleavage;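 active means inhibition above the campaign mean inhibition over all tested compounds plus 3 SD, cut at about 28% in these data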;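 further: 0% = plate median of test compound wells and 100% = 2 mM ZnCl2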
PHOSPHO1 inh = PHOSPHO1 (human) inhibition; Q8TCT1; recombinant PHOSPHO1, absorbance phosphatase assay; inhibition, % at 13.3 µM; hit rate 1.1% among 290,000; in the data active means inhibition above about 60%
Target sequence (Q8TCT1 whole entry, looked up): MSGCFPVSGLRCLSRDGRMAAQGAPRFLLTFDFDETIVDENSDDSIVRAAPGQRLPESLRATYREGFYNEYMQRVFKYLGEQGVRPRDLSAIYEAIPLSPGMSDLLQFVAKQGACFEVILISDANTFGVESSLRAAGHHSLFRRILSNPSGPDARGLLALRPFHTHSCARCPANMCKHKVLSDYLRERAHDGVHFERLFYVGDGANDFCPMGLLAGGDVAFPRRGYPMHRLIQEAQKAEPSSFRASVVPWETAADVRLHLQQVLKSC
Cardio protect = protects H9c2 cardiomyocytes from peroxide injury; H2O2 injury protection, ATPLite, 2 h; protection from H2O2 cell death, % at 20 µM; hit rate 0.63% among 360,000;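 active means compounds giving at least 50% protection of heart cells from peroxide-induced death in the single-dose screen, raw or plate-pattern-corrected value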;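 further: 0% = DMSO wells with peroxide and 100% = DMSO wells without peroxide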
* = called active by the depositor; ? = inconclusive; . = not tested or not shown. In the library only some 5.6% were active in any assay of this set; here they are far more common.

SMILES	ALR inh	PfGluPho inh	M18AAP inhibitor	PHOSPHO1 inh	Cardio protect
O=C(O)CCc1ccc(-c2cccs2)n1NC(=O)c1ccc(O)cc1	21	-17	11	0	3
O=c1ccc(N=Nc2ccccc2)ccc1O	98*	-42	16	-17	47
COCC1COS(=O)(=O)NC1(C)C (stereo not given)	3	9	5	4	2
CN1CCN(S(=O)(=O)c2cccc(C(=O)Nc3ccccc3N3CCCC3)c2)CC1	49	4	1	22	0
CC(C)n1c(=S)[nH]c2scc(-c3cccs3)c2c1=O	90*	8	7	-112	12
COc1ccc(S(=O)(=O)NCc2ccccn2)cc1C	.	-3	.	.	2
O=[N+]([O-])c1ccc(-c2cn(-c3ccccc3)c(=S)[nH]2)cc1	-2	31	27	-4	2
COc1ccc(O)c(C(=O)c2cnc3nc4ccccc4n3c2)c1	37	-18	5	-2	61*
COc1ccc(/C=C/c2cccc[n+]2C)c(O)c1	.	-8	-10	8	3
CN1CCC(N2CCN(C3CN(Cc4ccc(F)cc4)S(=O)(=O)C3)CC2)CC1 (stereo not given)	.	.	.	.	5
O=S(=O)(c1ccc(S(=O)(=O)N2CCCC2)cc1)N1CCCCC1	-11	2	-8	31	.
O=C(COC(=O)C1CCN(c2ccc(C(F)(F)F)cn2)CC1)Nc1ncc(Cl)cc1Cl	-6	-3	.	.	-6
CC(C)(C)c1ccc(C(=O)NCCC(=O)NCc2cccs2)cc1	-3	2	1	19	-4
O=C(NCc1ccco1)c1ccccc1NS(=O)(=O)c1ccc(Cl)s1	95*	-30	2	19	-8
c1ccc(-c2nc3ccccn3c2NC2CCCC2)nc1	?	6	-1	10	10
CS(=O)(=O)c1ccc(Cl)c(NC(=O)c2cccc(-n3cnnn3)c2)c1	-5	30	.	.	17
Cc1cc(-c2csc(N)n2)c(C)n1CCC(C)C	-2	24	2	102*	1
O=C(CSc1nnc(COc2ccccc2)n1Cc1ccco1)c1ccc(F)cc1	14	25	11	78*	9
O=C(Nc1nc2ccc(F)cc2s1)c1ccccn1	45	-7	6	33	.
COCC(=O)Nc1nc(-c2ccc([N+](=O)[O-])cc2)cs1	98*	-2	1	-17	0
Cc1cccc(-c2cccc(NC(=O)C3CCCN(Cc4cccnc4)C3)c2)c1 (stereo not given)	-11	-1	2	61*	5
Cc1cc(C)c(NC(=O)c2cc3c(nc4sccn43)s2)c(C)c1	.	32	7	71*	4
O=C(C1CC1)N1CCN=C1SCc1cccc(C(F)(F)F)c1	?	-1	0	18	1
Nc1cccc(NC(=O)c2ccco2)c1	99*	4	-3	.	3
Cc1cc(C(=O)CSc2nn3c(=O)c(C(C)(C)C)nnc3s2)c(C)n1C1CC1	32	-6	12	44	7
SMILES	ALR inh	PfGluPho inh	M18AAP inhibitor	PHOSPHO1 inh	Cardio protect
CCSc1ccc2c(c1)N(CCCN1CCN(C)CC1)c1ccccc1S2	97*	6	.	.	3
Cc1csc(SCC(=O)c2ccc(S(=O)(=O)N3CCOCC3)cc2)n1	.	12	14	78*	2
O=S(=O)(Nc1ncnc2sc3c(c12)CCC3)c1cc(F)ccc1F	94*	-15	0	33	8
C=CCn1c(COc2ccccc2F)nnc1SCC(=O)NC(=O)NCc1ccco1	4	10	5	81*	3
Cc1ccc(C(=O)NC(C)c2ccc(-n3ccnc3)cc2)o1 (stereo not given)	-6	1	.	.	1
COc1ccc([C@H]2N[C@]3(CCCN(Cc4ccc(Br)cc4)C3=O)[C@H]3C(=O)N(C)C(=O)[C@@H]23)cc1	.	-6	.	.	-2
O=C(CC(SCCO)c1ccc2c(c1)OCO2)c1cccs1 (stereo not given)	34	28	9	83*	-4
CNC(=O)c1sc(N2N=C3/C(=C\c4ccccc4)CCCC3C2c2ccccc2)nc1C (stereo not given)	.	42	.	.	-5
COc1ccc(N2CCN(CC(=O)Nc3ccc(C)cc3)CC2)cc1	90*	13	1	.	-5
Cc1cccc(NCCNc2cccc(C)c2)c1	99*	24	-7	34	-2
Cc1ccc2nc(N3C(=O)C(O)=C(C(=O)c4ccco4)C3c3cccs3)sc2c1 (stereo not given)	-1	4	22	86*	-9
CN(CC(=O)Nc1ccccc1Sc1ccccc1)C1CCCCC1	.	-3	1	4	-4
COc1cccc(-n2c(CNC(=O)OC(C)(C)C)n[nH]c2=S)c1	89*	43	11	84*	8
Clc1ccc(C=NN2CCCCCC2)cc1	.	7	.	.	-4
O=C(Nc1cccc(Cl)c1)NC1CCS(=O)(=O)C1 (stereo not given)	-35	1	3	-12	8
Cc1c(C)n(CC(O)CN2CCCCCC2)c2ccccc12 (stereo not given)	98*	17	8	-1	26
CN1CCN(CCCNC(=O)c2ccc3c(c2)N(Cc2ccccc2)CCS3)CC1	99*	6	-5	-1	-5
COc1ccccc1/C=C1\SC(=S)N(NS(=O)(=O)c2ccc(C)cc2)C1=O	97*	-15	2	42	-2
COc1cc(NS(=O)(=O)c2ccc(NC(=O)COc3ccccc3C)cc2)nc(OC)n1	99*	-14	5	55	0
CCOC(=O)N1CCC(N2Cc3cccc(C(=O)Nc4ccccc4OC)c3C2=O)CC1	-4	10	-9	33	2
CCN1/C(=C\C(C)=O)Sc2ccc(OC)cc21	9	-3	8	61*	-1
COc1ccc2nc(SCC(=O)N(C)C3CCCCC3)[nH]c2c1	3	2	.	.	-1
COc1cc(C(=O)Nc2ccc(NC(=O)c3cccc(Cl)c3)nc2)cc(OC)c1OC	.	12	-1	-6	68*
COc1cc(/C=N/n2nnnc2N)ccc1OCc1c(C)no[n+]1[O-]	-14	-3	-3	1	9
Cc1nc(N2CCN(C)CC2)c2c(C)c(C(=O)Nc3ccc(C)c(F)c3)sc2n1	96*	9	-10	-1	-1
SMILES	ALR inh	PfGluPho inh	M18AAP inhibitor	PHOSPHO1 inh	Cardio protect
Cc1ccc([C@H]2C[C@@H](O)[C@H](n3cc(-c4ccc(F)cc4)nn3)CN2C(=O)c2cccs2)cc1	.	1	.	.	-17
O=C1c2ccccc2C(=O)C12OC2c1cccc2ccccc12 (stereo not given)	30	26	3	66*	6
COc1ccc(-c2csc(Nc3ccc(S(N)(=O)=O)cc3)n2)cc1	14	48	24	3	29
CCOC(=O)C1CCN(C(=O)CCc2ccc(S(=O)(=O)NCC(C)C)cc2)CC1	-5	-10	4	60*	2
CCn1c(NN)nc2sc3c(c2c1=O)CCC3	2	15	15	86*	-10
COc1cc(C(=O)N/N=C/c2sc(=O)n(-c3ccccc3)c2Cl)cc(OC)c1OC	2	20	5	-5	17
c1ccc(-c2cnnc(SCc3cn4cccnc4n3)n2)cc1	19	11	-10	76*	2
O=C(Nc1ccc(O)cc1)/C(=C\c1ccncc1)NC(=O)c1ccccc1	99*	16	1	22	1

High-throughput results deposited in PubChem BioAssay by several laboratories.
